# Compounds without any hit were thinned out: in the full panel of roughly 83,000, 20% have a hit.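 Single-concentration screen, 48 h exposure, 96-well plates. Endpoint: percent growth. Below 10 = active.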 Unmarked numbers belong to inactive results. Active and inactive are the calls of the source.
# What was measured:
# Experiment in all cases: NCI-60 one-dose screen, 48 h (100 = growth as untreated, 0 = no growth, -100 = all killed)
# Conditions in all cases: 10 µM unless noted
# NCI/ADR-RES ovarian = tested on: NCI/ADR-RES ovarian
# T-47D breast = tested on: T-47D breast
# BT-549 breast = tested on: BT-549 breast
# MDA-MB-435 melanoma = tested on: MDA-MB-435 melanoma
# SW-620 colon = tested on: SW-620 colon
# MCF7 breast = tested on: MCF7 breast
# HCT-116 colon = tested on: HCT-116 colon
# HCC-2998 colon = tested on: HCC-2998 colon
# KM12 colon = tested on: KM12 colon
Structure (SMILES),growth (NCI/ADR-RES ovarian),growth (T-47D breast),growth (BT-549 breast),growth (MDA-MB-435 melanoma),growth (SW-620 colon),growth (MCF7 breast),growth (HCT-116 colon),growth (HCC-2998 colon),growth (KM12 colon)
C#Cc1ccc2c(c1)C(c1ccccc1F)=NCC(=O)N2C,16.6%,40.9%,47.2%,10.2%,30.3%,19.7%,17.3%,65.2%,27.8%
COc1cc(/C=C/[N+](=O)[O-])c([N+](=O)[O-])cc1OC,13.5%,16.5%,87.3%,14%,-57.3% (active),8.83% (active),-62.4% (active),86.3%,18.5%
CC[C@H](C)[C@H](NC(=O)[C@H]1CCCCN1C)C(=O)N(C)[C@H](C[C@@H](OC(C)=O)c1nc(C(=O)NC23CC(C(=O)OC)(C2)C3)cs1)C(C)C,10%,64.4%,-39.2% (active),-14.1% (active),39.4%,12.1%,5.83% (active),10.4%,0.539% (active)
CC1=C(CCCOC(=O)CN)C2=C(C)C3(CC3)[C@@](C)(O)C(=O)C2=C1,84.7%,63.6%,65.8%,101%,91.5%,71.1%,71.5%,85.1%,100%
CCOC(=O)N1CC1,98%,114%,109%,97.1%,103%,102%,98.4%,150%,107%
COC(=O)[C@@H](C)C[C@H](Cc1ccc(F)cc1)NC(=O)c1csc([C@@H](C[C@H](C(C)C)N(C)C(=O)[C@@H](NC(=O)[C@H]2CCCCN2C)C(C)C)OC(C)=O)n1,25.2%,77.3%,-18.6% (active),-28.8% (active),26.9%,22.2%,4.23% (active),21.8%,12.4%
Cn1cc(-c2csc(-c3cn(CCCCN4CCCCC4)c4ccccc34)n2)c2cccnc21,-17.4% (active),88.4%,69.2%,-79.6% (active),-65.2% (active),-65.9% (active),-90.4% (active),87.2%,0.281% (active)
CCCCCCCCCCCCNC(c1ccccc1)C(O)c1ccccc1 (configuration not stated),68.8%,70.4%,103%,91.4%,48.1%,63.7%,12.2%,43.1%,74.9%
CC(=O)[O][Hg][O]C(C)=O,108%,52.9%,103%,85.7%,85.6%,55.9%,95.7%,120%,87.5%
CC1CCCC(C[N+](C)(C)C)C1=O (configuration not stated),107%,84.5%,125%,106%,109%,103%,109%,102%,109%
O=C1OCC2=C1C(c1ccccc1)c1cc3c(cc1N2)OCO3 (configuration not stated),-0.134% (active),62.6%,-5.6% (active),-24.9% (active),27.8%,15.9%,4.53% (active),3.21% (active),-32% (active)
O=[N+]([O-])c1cnc[nH]1,104%,117%,112%,105%,104%,94.8%,106%,102%,107%
Fc1cccc(NCOOC2(OOCNc3cccc(F)c3)CCCCC2)c1,77.8%,86.8%,102%,101%,104%,88.8%,87.3%,105%,94.6%
O=C(CN1CCN(C(=O)c2ccco2)CC1)Nc1ccc(Cl)cc1C(=O)c1ccccc1Cl,83.4%,64.3%,101%,118%,86.8%,84.9%,86.8%,97.4%,89.1%
O=C1C2C(C(=O)[N]1[Hg][c]1ccccc1)C1(Cl)C(Cl)=C(Cl)C2(Cl)C1(Cl)Cl (configuration not stated),40.6%,-36.9% (active),-89% (active),-78% (active),-78.4% (active),-55.3% (active),-77.7% (active),11.7%,74.6%
CC1=C(CCCNS(C)(=O)=O)C2=C(C)C3(CC3)[C@@](C)(O)C(=O)C2=C1,-5.49% (active),-11.2% (active),-31% (active),11.7%,83.3%,20.7%,1.02% (active),-43.3% (active),62.4%
CCn1c2ccccc2c2cc(C(=O)c3cccc4c3CCCN4)ccc21,92.7%,104%,98.1%,97.6%,96.1%,96.5%,105%,104%,94.9%
OCCCCCNC1CCCCC1,103%,95.4%,105%,104%,107%,103%,94.7%,104%,111%
O=C(O)CNC(=O)C(Cl)(Cl)Cl,108%,94.5%,103%,97.8%,94.8%,91.1%,107%,104%,101%
C=CCCCN=C=S,87.2%,47.3%,67.1%,61.2%,66.5%,40.5%,44.7%,102%,49.9%
CCn1nccc1NC(=O)C(=O)c1cn(Cc2ccc(F)cc2)c2cccc(OC)c12,90.2%,80.5%,86.1%,104%,93.3%,97.3%,51.1%,102%,97.2%
CO[C@H](C(=O)O)[C@@H]1Cc2cc3cc(OC4CC(OC5CC(O)C(O)C(C)O5)C(O)C(C)O4)c(C)c(O)c3c(O)c2C(=O)[C@H]1OC1CC(OC2CC(OC3CC(C)(O)C(O)C(C)O3)C(O)C(C)O2)C(O)C(C)O1 (some centres not stated),74%,12.8%,-41.9% (active),1.21% (active),19.1%,7.44% (active),6.04% (active),-37.8% (active),7.07% (active)
COC(=O)[C@@]1(C)CC[C@]2(C)CC[C@]3(C)C4=CC=C5C(=CC(=O)C(O)=C5C)[C@]4(C)CC[C@@]3(C)[C@@H]2C1,-59.8% (active),-57.1% (active),-95.2% (active),-90.8% (active),-83% (active),-69.1% (active),-96.4% (active),-69.5% (active),-63.1% (active)
CCCC(C)C1(CC)C(=O)NC(=O)N(C)C1=O (configuration not stated),104%,87%,105%,97.9%,101%,103%,114%,97.9%,110%
CC(C)=CCC[C@H](C(=O)O)[C@@H]1CC[C@]2(C)C3=C(CC[C@@]12C)[C@@]1(C)CC[C@H](O)C(C)(C)[C@@H]1CC3,102%,92.5%,75.2%,103%,105%,88.9%,78.5%,100%,99.7%
CC(C)=CCc1c(O)c(C(=O)CC(C)C)c(O)c2c(-c3ccccc3)cc(=O)oc12,35.6%,33.4%,30.4%,57.1%,48.5%,28.3%,36.8%,42.4%,41%
C=CC[PH+](c1ccccc1)c1ccccc1.C=CC[PH+](c1ccccc1)c1ccccc1.[Cl][Pt][Cl],97%,0.0943% (active),78%,64.9%,2.38% (active),31.9%,3.92% (active),94.9%,77.8%
CNCc1cccnc1,104%,98.4%,124%,95.9%,107%,105%,107%,96.6%,104%
